Source: PubChem
Sampled rows, rich in hits. Any-hit rate of the full collection: about 9.2%.
SMN2 splice up – qHTS Assay for Enhancers of SMN2 Splice Variant Expression; Potency, µM (titrated, usually from 46.1 µM), for inactives: at the top dose activity change, positive = activation, usual class: activators; 210,000 tested, 2.8% active; HEK293 SMN2-luciferase splicing reporter, luminescence, 30-36 h; also: % of control where 0% means no effect; nearly all actives have a fitted effect of over 55% in size
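HEK293 cells carry an SMN2 minigene-luciferase reporter in which exon 7 inclusion puts luciferase in frame. Cells were seeded at 2000 cells/well, attached for 10-12 hours, then exposed to compounds for 30-36 hours at 37C before ONE-Glo luminescence.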
Rab9 prom act – qHTS Assay for Rab9 Promoter Activators; Huh7 Rab9 promoter-luciferase reporter, luminescence, 24 h; Potency, µM (top dose mostly 9.22 µM), for the others: top-dose activation, negative = inhibition, usual class: activators; 320,000 tested, 2.8% active; AID 485297, 2010; also: % of control where 0% means no effect; nearly all actives have a fitted effect of over 60% in size
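Cells were plated at 1500 per well in reduced-serum medium with 10% FBS and left 2 h. Compound in DMSO was then added for 24 h at 37 °C. Reporter signal was read by luminescence after 10 min with luciferase detection reagent.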
ELG1 DNA repair – qHTS screen for small molecules that inhibit ELG1-dependent DNA repair in human embryonic kidney (HEK293T) cells expressing luciferase-tagged ELG1 | HEK293T ELG1-luciferase reporter, luminescence, 16 h; DNA damage induced by 5-fluorouridine | 330,000 tested, 2.3% active | AID 504467, 2011 | Potency, µM (highest dose often 46.1 µM), without a hit: at the highest dose activity change, negative = inhibition, actives largely listed as inhibitors; also: % is scaled to controls: 0 for no effect and ±100 for the full control effect; nearly all actives have a fitted effect of over 55% in size
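Luminescence from the luciferase reporter, measured 30 min after ONE-Glo reagent at room temperature, was the read-out. Beforehand, 2,000 cells per well were exposed for 16 hr at 37 °C to 5-fluorouridine together with compound or vehicle.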
ELG1 genotox – qHTS screen for small molecules that induce genotoxicity in human embryonic kidney (HEK293T) cells expressing luciferase-tagged ELG1 | HEK293T ELG1-luciferase reporter, luminescence, 16 h | Potency, µM (doses to about 46 µM), for inactives: at the top dose activity change, positive = activation, actives largely listed as activators | 330,000 tested, 1.3% active; also: % of control where 0% means no effect; nearly all actives have a fitted effect of over 60% in size
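After overnight (16 hr) compound treatment at 37 °C, ELG1-luciferase HEK293T cells were lysed with ONE-Glo; luminescence quantified 30 min later at room temperature.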
FLuc counter – qHTS profiling assay for firefly luciferase inhibitor/activator using purifed enzyme and Km concentrations of substrates (counterscreen for miR-21 project); AID 588342, 2011; Potency, µM (series often up to 57.5 µM), inactives show at the top dose activity change, negative = inhibition, most hits filed as inhibitors; 360,000 tested, 6.9% active; purified FLuc, Km substrates, luminescence inhibition; Luciferin 4-monooxygenase (Photinus pyralis), P08659;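 also: plate controls were vehicle for no effect and reference inhibitor for full effect; nearly all actives have a fitted effect of over 55% in size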
Target sequence (P08659 whole entry, looked up): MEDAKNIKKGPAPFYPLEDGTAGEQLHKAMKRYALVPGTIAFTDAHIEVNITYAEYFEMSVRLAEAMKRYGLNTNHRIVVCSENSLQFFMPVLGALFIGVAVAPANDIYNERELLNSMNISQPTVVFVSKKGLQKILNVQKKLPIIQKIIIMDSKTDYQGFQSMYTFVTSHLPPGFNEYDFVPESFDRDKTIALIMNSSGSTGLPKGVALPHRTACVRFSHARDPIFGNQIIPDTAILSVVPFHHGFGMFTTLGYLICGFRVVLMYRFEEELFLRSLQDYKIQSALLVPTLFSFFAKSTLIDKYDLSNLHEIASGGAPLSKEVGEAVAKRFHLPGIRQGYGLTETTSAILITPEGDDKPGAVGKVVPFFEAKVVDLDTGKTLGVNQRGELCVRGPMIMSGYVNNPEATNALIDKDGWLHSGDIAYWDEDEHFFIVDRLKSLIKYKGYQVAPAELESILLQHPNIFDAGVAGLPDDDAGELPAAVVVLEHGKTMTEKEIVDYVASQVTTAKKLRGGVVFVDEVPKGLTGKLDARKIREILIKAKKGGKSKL
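Purified P. pyralis luciferase (10nM final) with 10uM D-luciferin and 10uM ATP (Km levels) in 50mM Tris acetate pH 7.5, 10mM Mg acetate, 0.01% Tween-20, 0.05% BSA; qHTS 6-point titration, ~60 µM downward; luminescence read.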
NPC1 prom act – qHTS Assay for NPC1 Promoter Activators; 320,000 tested, 2.4% active; Huh7 NPC1 promoter luciferase reporter, 24 h; Potency, µM (series often up to 9.22 µM), for inactives: at the top dose activation, actives largely listed as activators; also: % of control where 0% means no effect; nearly all actives have a fitted effect of over 60% in size
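Stable NPC1-promoter luciferase Huh7 line; cpd (DMSO) 24 h, 37 °C, 5% CO2; Amplite luciferase reagent 10 min RT; luminescence readout. qHTS format.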
* marks the source's active call; other numbers are inactive results; ? = inconclusive; nt = no result shown; [ ] = remark or other dose. Calls follow the shape of the dose curve; as a rule, active = well fitted curve in the direction sought with a large enough effect; inconclusive = small, poorly fitted or top-dose-only effect, or another doubt; inactive = no such curve, though single readings can be large; an effect the other way counts as inactive or inconclusive. Potency is read from the fitted curve at half-maximal effect.

SMILES	SMN2 splice up	Rab9 prom act	ELG1 DNA repair	ELG1 genotox	FLuc counter	NPC1 prom act
Cc1cc(/C=C2\SC(=S)NC2=O)c(C)n1C	11%	-7%	16%	11%	27µM*	3%
C/C(CC(=O)NC12CC3CC(CC(C3)C1)C2)=N\NC(=O)c1ccc(F)cc1	nt	0%	5%	0%	0%	-43%
CCOC(=O)c1cccc(NC(=O)CCc2c(C)nc3c4cccnc4nn3c2C)c1	?	nt	nt	nt	-2%	nt
CC1(C)Cc2c(C#N)c(NCCN3CCOCC3)nc(-c3ccccc3)c2CO1	nt	0%	8.2µM*	0%	-1%	1%
CC1=CC(c2ccccc2)=Nc2ccc(C)cc2N1	10µM*	4µM*	?	12µM*	6.7µM*	3.5µM*
CCc1ccc(/C=N/Nc2ncnc3nc[nH]c23)cc1	nt	1.3µM*	?	7.3µM*	3µM*	2.8µM*
CC(C(=O)Nc1ccc(Cl)cc1)N1C(=O)NC2(CCCC2)C1=O (stereo not drawn)	nt	0%	-11%	-7%	5%	-2%
CSc1nnc(NC(=O)C23CC4CC(CC(C4)C2)C3)s1	nt	?	?	3%[9.26 µM]	24µM*	?
COc1cccc(N=Nc2c(C)[nH]n(-c3ccccc3)c2=O)c1	nt	?	?	?	11µM*	?
O=C(Nc1nnc(-c2ccc(F)cc2)o1)c1ccco1	nt	0%	16%	4%	17µM*	9%
Cc1c(NC(=S)NC(NC(=O)C(C)C)C(Cl)(Cl)Cl)c(=O)n(-c2ccccc2)n1C (stereo not drawn)	-8%	-9%	0%	0%	5%	-4%
c1ccc(-c2cn3c(n2)-c2ccccc2C3)cc1	0.5µM*	0.56µM*	?	?	0.43µM*	3.2µM*
COc1ccccc1CN1CCNC(=O)C1CC(=O)N(C)Cc1ccon1 (stereo not drawn)	nt	-6%	-14%	1%	-2%	-5%
Cc1ccc(NC(=O)COc2ccc3c(c2)CCC3)nc1	nt	?	?	9.2µM*	9.5µM*	?
Cc1ccc(-n2c(SCC(=O)Nc3cccc(Cl)c3)nc3n[nH]c(C)c3c2=N)cc1	nt	nt	nt	nt	-3%	nt
O=c1c(-c2ccc(O)cc2)coc2cc(OC3OC(CO)C(O)C(O)C3O)ccc12 (stereo not drawn)	?	?	?	16µM*	?	3.2µM*
CCOC(=O)c1c(C)[nH]c(N=Nc2cccc(OC)c2)c1C	14µM*	1.1µM*	?	?	1.7µM*	1.8µM*
CN1N=C(C(=O)N2CCc3c([nH]c4ccccc34)C2c2ccccc2Cl)CCC1=O (stereo not drawn)	nt	5µM*	?	?	15µM*	14%
CCn1c(C)nc2cc(C(=O)NNC(=S)Nc3ccc(Cl)cc3Cl)ccc21	-8%	-1%	29%	-4%	?	3%
Cc1ccc(Nc2nnc(SCC(=O)Nc3ccccc3[N+](=O)[O-])s2)cc1	3%	5%	-6%	2%	?	7%
Cc1ccccc1NC(=O)NNC(=O)c1ccc2ccccc2c1	nt	-3%	15%	7%	-1%	-1%
COc1ccc(OC)c(-c2csc(NC(=O)c3ccc(OCC4CCCO4)cc3)n2)c1 (stereo not drawn)	-25%	-25%	6.5µM*	-4%	1.5µM*	-4%
COc1ccc(CCNC(=O)c2n[nH]c3ccccc23)cc1	24%	21%	14%	0%	21µM*	17%
N#Cc1ccccc1NC(=O)Cn1cnc2onc(-c3cccc(F)c3)c2c1=O	nt	nt	nt	nt	-1%	nt
COc1ccc(C(=O)NCc2nnc(SCC(=O)Nc3ccccc3)n2-c2ccc(F)cc2)cc1	-2%	nt	nt	nt	-5%	nt
SMILES	SMN2 splice up	Rab9 prom act	ELG1 DNA repair	ELG1 genotox	FLuc counter	NPC1 prom act
COc1ccc(F)cc1S(=O)(=O)Nc1cccc(-c2ccc(N3CCC(C)CC3)nn2)c1	nt	nt	nt	nt	5.4µM*	nt
COc1cccc(C(=O)Nc2cnn(C(C)C)c2)c1	nt	2.5µM*	?	?	?	?
Cc1ccccc1OCC(=O)N/N=C/c1ccc2c(c1)OCCO2	12%	-1%	6%	4%	27µM*	1%
COc1ccc(C(=O)Nc2cccc(C(=O)N/N=C/c3ccc(OC)cc3OC)c2)cc1	nt	4µM*	?	1%	1.9µM*	?
COC(=O)c1cccc(NC(=O)Nc2ccccc2OC)c1	nt	?	?	?	12µM*	16%
O=C(O)c1cc(=O)[nH]c(=S)[nH]1	-6%[9.22 µM]	nt	nt	nt	nt	nt
Cc1occc1C(=O)O/N=C(\N)c1ccccc1	nt	0.45µM*	?	?	1.9µM*	0.45µM*
CCOC(=O)c1sc2nc(C)nc(NCc3cccnc3)c2c1C	-3%	4%	15µM*	-3%	-3%	1%
Oc1c(N=NC(=S)Nc2ccccc2F)c2ccccc2n1Cc1ccccc1Cl	-48%	-2%	-19%	-5%	0%	-5%
O=C1NC(=Nc2ccccc2)S/C1=C\c1cccs1	nt	3.2µM*	?	?	12µM*	3.2µM*
COc1cccc(-c2nc(NC(C)(C)C)c3ccccc3n2)c1O	nt	7%	?	-7%	-3%	0%
COc1ccc(/C=C(\NC(=O)c2ccccc2)C(=O)OC[C@@H]2CCC[N+]3(C)CCCCC23)cc1OC (stereo partly drawn)	-27%	0%	5%	11%	4%	5%
COC(=O)CNC(=S)NC(=O)c1ccc(C(C)(C)C)cc1	2%	-2%	11%	5%	13µM*	-1%
C[n+]1ccc(/C=C/c2ccccc2O)c2ccccc21	-38%	-6%	?	-12%	-15%	-6%
COc1ccccc1CCNC(=O)C(=O)NCC1OCCN1S(=O)(=O)c1ccc(OC)c(OC)c1 (stereo not drawn)	nt	-5%	21µM*	-9%	-1%	-4%
CC1CCN(c2nc3c(c(=O)n(C)c(=O)n3C)n2CCSc2nc3ccccc3s2)CC1	-21%	3%	23µM*	-23%	2%	0%
COCCNC(=O)C(c1ccc(F)cc1)N(CCOC)C(=O)CCC(=O)Nc1ccccn1 (stereo not drawn)	nt	-3%	23%	0%	-2%	5%
COc1cc(OC)cc(C(=O)Nc2ccc(C(=O)c3ccncc3)cc2)c1	nt	5%	-11%	-8%	1%	3%
Cc1ccc(C(=O)Nc2ccc(N3CCN(S(C)(=O)=O)CC3)cc2)cc1C	nt	1%	-11%	-2%	7%	0%
O=C(Nc1ccc(F)cc1F)c1noc2c1CCC2	?	?	?	13%	15µM*	?
